# Compound activity as filed in PubChem BioAssay.
# An excerpt weighted towards active compounds, which were near 3.8% of everything screened.
# tim10-1 inh = growth inhibitors of tim10-1 mutant yeast. S. cerevisiae tim10-1 ts strain growth, BacTiter-Glo, 24 h. inhibition, % at 20 µM. actives 2.2% (n = 330,000);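 active = inhibition of at least 40%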;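 also: mutant grown at 25 °C; 0% = DMSO wells with yeast and 100% = wells holding no yeast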
# tim23-1 inh = tim23-1 yeast growth inhibition; S. cerevisiae tim23-1 growth, BacTiter-Glo luminescence, 24 h; inhibition, % at 20 µM; actives 1.3% (n = 330,000);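 active = growth inhibition of the mutant yeast at or above 50%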;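 also: temperature-sensitive mutant grown at 25 °C; plate controls were DMSO-treated mutant yeast for no effect and medium wells lacking yeast for full effect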
# TIM10 inh = growth inhibitors of TIM10 yeast strain; inhibition, % at 10 µM; S. cerevisiae TIM10 strain growth, BacTiter-Glo luminescence, 24 h; actives 1.4% (n = 330,000); AID 463195;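 active = inhibition of 40% or more at the single tested concentration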;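 also: wild-type TIM10 isogenic control strain grown at permissive 25 °C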
# Yeast superoxide = yeast age-related superoxide inhibition as caloric restriction mimetic. S. cerevisiae aged cells, superoxide DHE fluorescence; stronger effect = lower value. actives 0.18% (n = 330,000). AID 2690. superoxide response (% of plate mean), % at 10 µM;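 active = superoxide response under a set limit, about three screen SD below normal, cut at about 65% in these data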;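 also: yeast aged for seven days with compound at 30 °C before DHE staining; 100% = average MFI of all compound-treated wells on the plate with controls excluded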
# NALP3 yeast inh = NALP3 inhibition in yeast; Yeast reconstituted NLRP3/ASC/caspase-1, beta-gal luminescence, 24 h; inhibition, % at 10 µM; actives 0.39% (n = 330,000); AID 2825;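 active = inhibition of 50% or more; inactive = inhibition below 50%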;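 also: plate controls were induced DMSO wells for no effect and uninduced yeast grown without galactose for full effect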
# tim10-1 confirm = tim10-1 yeast growth inhibition, confirmed; shares compounds with tim10-1 inh; S. cerevisiae tim10-1 ts strain growth, BacTiter-Glo, 24 h; inhibition, % at 20 µM; actives 56% (n = 7,400); AID 463213;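 active = inhibition of yeast growth at or above a set limit in either of two repeat tests at 20 µM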;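 also: tim10-1 mutant grown at permissive 25 °C to find synthetic lethal compounds; 0% = DMSO yeast wells and 100% = medium wells without yeast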
# tim10 confirm = confirmation of TIM10 yeast growth inhibitors; AID 463215; inhibition, % at 10 µM; actives 63% (n = 4,600); S. cerevisiae tim10 strain growth, BacTiter-Glo luminescence, 24 h; shares compounds with TIM10 inh;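 active = inhibition of yeast growth at or above a set limit in either of two replicates at 10 µM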;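 also: this counterscreen used the strain with wild-type TIM10; 0% = yeast with DMSO and 100% = medium wells lacking yeast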
# tim23-1 conf = confirmation of tim23-1 mutant yeast growth inhibitors | S. cerevisiae tim23-1 growth, BacTiter-Glo luminescence, 24 h | actives 83% (n = 4,400) | inhibition, % at 20 µM | shares compounds with tim23-1 inh;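 active = inhibition above about 39% in either of two replicate wells at 20 µM, limit read from the data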;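 also: temperature-sensitive tim23-1 mutant grown at 25 °C; 0% = DMSO wells with yeast and 100% = medium wells without yeast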
# An asterisk follows results filed as active; . = not tested or not shown.
SMILES,tim10-1 inh,tim23-1 inh,TIM10 inh,Yeast superoxide,NALP3 yeast inh,tim10-1 confirm,tim10 confirm,tim23-1 conf
O=C1CS(=O)(=O)N(Cc2ccccc2F)c2ccc(Br)cc21,40.6*,71.9*,31.6,87.4,.,47.5*,.,61.0*
CCOc1cccc(-c2c(C(=O)N/N=C/c3ccc(Br)cc3)nnn2-c2nonc2N)c1,16.1,9.7,-2.5,99.5,-0.1,.,.,.
O=[N+]([O-])c1ccc(/C=N/Nc2nc(N3CCCCC3)nc(N3CCCCC3)n2)o1,55.2*,50.0*,47.8*,87.8,19.1,45.8*,20.9,44.1*
CCS(=O)(=O)c1nc(S(=O)(=O)c2ccc(Cl)cc2)c(N2CCC3(CC2)OCCO3)s1,18.8,37.4,26.3,76.6,6.0,.,.,.
COc1ccc(C(CNC(=O)c2cccc(S(=O)(=O)NCc3ccccc3)c2)N(C)C)cc1 (stereo unspecified),4.6,-12.6,-4.1,104.4,11.5,.,.,.
CCOc1ccc(S(=O)(=O)N2CCN(C(=O)C3CSC4(C)CCC(=O)N34)CC2)cc1 (stereo unspecified),-3.3,-7.0,8.2,107.1,1.5,.,.,.
O=C(Cc1c(F)cccc1Cl)Nc1nc2ccccc2s1,43.0*,55.3*,48.2*,105.3,29.1,30.5*,34.0*,63.0*
N/C(=N\OC(=O)c1cccc(Br)c1)c1ccc(Br)cc1,-30.9,12.6,4.2,101.7,16.7,.,.,.
COc1cc(NC(=O)CN2CCCCC2)c(C)cc1[N+](=O)[O-],9.2,-2.6,-16.9,109.0,7.5,.,.,.
O=C(NC12CC3CC(CC(C3)C1)C2)C12CC3CC(C1)CC(n1cnc(Cl)n1)(C3)C2,65.3*,60.2*,45.9*,116.7,4.9,52.7*,45.5*,50.1*
COc1ccc(CCNC(=O)c2cccc3c2C(=O)N(C2CCCCC2)C3)cc1OC,22.4,45.8,19.6,98.7,16.7,.,.,.
N/C(=N/OC(=O)c1ccccc1Cl)c1ncc([N+](=O)[O-])s1,49.0*,54.7*,61.8*,100.9,11.1,50.1*,73.3*,14.6
Cc1ccc(S(=O)(=O)/N=C(/c2ccc(F)cc2)N(C)C)cc1,22.8,15.5,8.6,82.0,20.9,.,.,.
Cn1c(N=Nc2ccccc2)nc2ccccc21,15.4,32.1,26.2,99.7,23.3,.,.,.
NS(=O)(=O)c1ccc(CCNCc2ccccc2OCc2ccc(F)cc2)cc1,15.1,6.3,-13.4,103.5,4.9,.,.,.
O=C(ONC1=NCCCCC1)c1c(F)cccc1F,50.8*,53.1*,43.9*,123.8,7.3,45.0*,33.3*,59.3*
O=[N+]([O-])c1ccc(Nc2c3ccccc3nc3ccccc23)cc1,63.3*,73.4*,48.6*,.,19.2,53.6*,49.6*,68.2*
CC1CN(C(=O)COC(=O)CSc2ccc([N+](=O)[O-])cc2)CC(C)O1 (stereo unspecified),-0.7,12.1,4.0,.,18.4,.,.,.
Cc1ccc(OCC(=O)O/N=C(\N)Cc2ccc(Cl)cc2)cc1,58.9*,41.9,78.3*,106.0,36.8,44.1*,-10.9,.
Oc1c(Br)cc(Br)cc1C=Nc1ccc2[nH]ncc2c1,46.5*,86.2*,4.4,85.2,30.0,55.9*,.,79.5*
O=C(CCNC(=O)c1ccccc1Cl)Nc1nc(-c2ccc(F)cc2)cs1,13.2,32.1,15.4,118.4,11.0,.,.,.
O=C(COc1ccc(Cl)cc1Br)NC(=O)NC1CCCC1,51.1*,51.7*,14.6,.,27.9,38.5*,.,62.8*
N#C/C(=C/c1cccnc1)c1ccccc1,0.8,17.8,5.1,99.9,23.3,.,.,.
O=C(NC1CCCCC1)c1ccc2[nH]c(=O)c(=O)[nH]c2c1,9.2,8.8,10.8,75.6,8.9,.,.,.
O=C(Nc1nc2ccccc2s1)C1CC(=O)N(c2ccc(Br)cc2)C1 (stereo unspecified),49.3*,72.7*,45.9*,95.6,14.9,37.1*,36.3*,74.3*
SMILES,tim10-1 inh,tim23-1 inh,TIM10 inh,Yeast superoxide,NALP3 yeast inh,tim10-1 confirm,tim10 confirm,tim23-1 conf
O=C(CN1CCC(C(=O)c2ccc3c(c2)OCCO3)CC1)Nc1ccccc1F,25.6,26.3,-5.2,96.7,5.1,.,.,.
Cc1onc(-c2ccccc2)c1C(=O)NCCc1ccc(Cl)cc1,-6.3,6.5,5.1,112.0,-0.8,.,.,.
C=C(CC)C(=O)c1ccc(OCC(=O)O)c(Cl)c1Cl,64.8*,67.8*,54.2*,100.2,11.7,54.8*,56.9*,88.8*
O=C(/C=C/c1ccco1)NC(=S)Nc1ccccc1N1CCOCC1,50.0*,55.5*,42.9*,95.4,15.8,26.8,50.7*,48.3*
CC(C)CC(=O)Nc1ccccc1N1CCN(c2ccccc2)CC1,3.9,15.3,-1.9,87.8,7.5,.,.,.
O=C1/C(=C/c2ccncc2)SC(=S)N1C1CCCCC1,35.8,50.8*,50.1*,96.9,23.6,.,-7.8,38.6*
CCN(CC)Cc1nc2c(c(=O)[nH]1)C1(CCCCC1)Cc1ccccc1-2,41.4*,50.2*,50.4*,111.0,-22.6,41.1*,46.9*,40.0*
O=c1c2cc(Cl)ccc2nc(-c2ccccc2)n1O,48.2*,59.5*,14.6,86.9,39.9,5.8,.,63.7*
COc1ccc(C(O)(C2CCCCC2)C(CN2CCOCC2)c2ccccc2)cc1 (stereo unspecified),35.8,33.7,19.4,90.4,5.4,.,.,.
C/C(CC(=O)Nc1ccc(C)c(Cl)c1)=N\NC(=O)Cc1ccccc1,3.5,24.8,-2.6,100.3,4.0,.,.,.
CC(=O)Nc1ccc(NC2=C(Cl)C(=O)c3ccccc3C2=O)cc1,26.0,29.5,32.8,.,-2.7,.,.,.
COc1ccc(CCNS(=O)(=O)c2ccc(N3CCCC3=O)cc2)cc1,18.3,13.2,4.1,145.2,7.9,.,.,.
O=C(NC(=O)c1ccccc1F)OCc1ccc(Cl)cc1Cl,46.1*,50.2*,17.5,83.2,38.7,27.0,.,44.5*
COc1cc(OC)cc(-c2nc3ccccc3c(=O)n2OC(=O)c2ccccc2C)c1,36.0,44.4,48.3*,109.0,0.8,.,10.7,.
CC1(C)CC(=O)C=C(NC2=CC3OC(c4ccccc4)OCC3OC2=O)C1 (stereo unspecified),68.3*,59.5*,59.3*,113.6,5.2,58.0*,-1.0,56.0*
O=C(COC(=O)C1CCN(c2ccc(C(F)(F)F)cn2)CC1)Nc1ccc(Cl)cc1,43.3*,55.8*,18.8,91.8,19.4,46.1*,.,59.6*
Cc1cc(Nc2ccc(F)c(F)c2)nc(-c2ccccc2O)n1,16.9,-1.1,14.2,97.7,-5.0,.,.,.
